In all, about 310,000 compounds went through this assay and about 14,000 (4.5%) showed an effect of 50% or more. The effect is printed as a negative number. This excerpt belongs to a sample that is enriched for strong results.
Biological target: human ether-à-go-go-related gene (hERG) potassium channel (human, UniProt Q12809)
Experiment: primary screen, population patch clamp on CHO cells stably expressing hERG; higher = less effect of the substance
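Note: peak tail current of the secondary pulse compared with the same well before compound.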

Chain of human ether-à-go-go-related gene (hERG) potassium channel (Q12809 whole entry, looked up): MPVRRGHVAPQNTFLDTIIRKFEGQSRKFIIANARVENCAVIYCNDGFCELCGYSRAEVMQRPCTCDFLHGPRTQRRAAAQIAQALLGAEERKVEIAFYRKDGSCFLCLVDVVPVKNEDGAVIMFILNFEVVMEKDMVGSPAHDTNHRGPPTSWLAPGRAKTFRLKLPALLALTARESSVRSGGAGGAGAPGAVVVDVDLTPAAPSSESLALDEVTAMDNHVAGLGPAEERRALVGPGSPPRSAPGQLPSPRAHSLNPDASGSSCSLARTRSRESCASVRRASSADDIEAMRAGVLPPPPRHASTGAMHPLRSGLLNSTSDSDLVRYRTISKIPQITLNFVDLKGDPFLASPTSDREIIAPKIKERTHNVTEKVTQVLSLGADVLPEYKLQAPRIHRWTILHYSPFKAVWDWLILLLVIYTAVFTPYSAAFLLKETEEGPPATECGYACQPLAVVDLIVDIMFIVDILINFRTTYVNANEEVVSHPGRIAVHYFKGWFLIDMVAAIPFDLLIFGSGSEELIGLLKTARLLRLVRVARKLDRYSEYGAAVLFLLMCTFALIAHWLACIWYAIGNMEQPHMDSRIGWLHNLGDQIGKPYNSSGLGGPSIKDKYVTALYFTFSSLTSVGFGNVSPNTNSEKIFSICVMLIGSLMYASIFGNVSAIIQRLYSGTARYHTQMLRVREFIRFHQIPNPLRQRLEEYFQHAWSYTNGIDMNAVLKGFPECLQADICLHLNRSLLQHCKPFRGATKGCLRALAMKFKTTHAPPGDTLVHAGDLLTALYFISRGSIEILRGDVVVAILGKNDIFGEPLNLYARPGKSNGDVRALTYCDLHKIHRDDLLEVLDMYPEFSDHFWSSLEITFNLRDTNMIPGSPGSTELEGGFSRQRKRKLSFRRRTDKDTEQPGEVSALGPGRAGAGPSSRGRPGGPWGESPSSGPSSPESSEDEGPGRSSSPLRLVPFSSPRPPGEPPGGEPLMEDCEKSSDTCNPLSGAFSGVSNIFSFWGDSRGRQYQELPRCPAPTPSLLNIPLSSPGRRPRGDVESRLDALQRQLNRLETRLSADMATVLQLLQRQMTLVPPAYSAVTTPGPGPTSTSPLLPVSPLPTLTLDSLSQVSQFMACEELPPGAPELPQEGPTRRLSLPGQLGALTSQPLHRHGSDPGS

Compound	hERG current change (%, negative = inhibition) at 10uM [%]
CN(C)CCCNC(=O)c1cc(C(=O)c2ccc(F)cc2)c[nH]1	-68.5
CC/C(=N\NC(=O)Nc1ccccc1)c1c(O)n(Cc2ccccc2)c(=O)[nH]c1=O	3.1
CCOc1ccc(C(=O)CCN2CCCCC2)cc1	-19.7
O=C(Cc1ccccc1)N1CCN=C1SCc1ccc([N+](=O)[O-])cc1	-55.5
CCC(=O)N1N=C(c2ccc(NS(C)(=O)=O)cc2)CC1c1ccc(N(C)C)cc1 (stereo not drawn)	-66.2
Cl.O=C(NN1CCN(Cc2ccccc2Cl)CC1)c1ccc(Br)cc1	18.3
CCCc1ccc2oc(C(=O)N(C)CCn3ccnc3C)c(C)c2c1	-61.4
CC12CN(C(=O)c3ccccc3Br)CC(C)(CN(C(=O)c3ccccc3Br)C1)C2=O	-4.96
COc1ccc(C(=O)Nc2ccc(NC(=O)c3ccccc3)cc2)cc1S(=O)(=O)N1CCOCC1	16.6
Cc1ccc(NC(=O)CSc2nnc(CNC(=O)c3cccs3)o2)c(C)c1	6.79
CCOc1ccc(N(CC(=O)Nc2c(C)n(C)n(-c3ccccc3)c2=O)S(=O)(=O)c2ccc(F)cc2)cc1	-17.6
COC(=O)c1ccsc1NC(=O)CN1CCN(Cc2ccc3c(c2)OCO3)CC1	-78.4
O=C(Nc1cccc(C(=O)N2CCCCCC2)c1)c1ccco1	-14.5
COc1cc(C(=O)OCC(=O)N2CCOCC2)c([N+](=O)[O-])cc1OC	14.5
Cc1ccc2cccc(S(=O)(=O)NC3CCS(=O)(=O)C3)c2n1 (stereo not drawn)	-7.02
COc1ccc(-n2nnc3c(SCC(=O)Nc4ccc5c(c4)OCCO5)ncnc32)cc1	0.643
Cc1oc(-c2ccccc2F)nc1CN1CCC(C(=O)NCc2cccnc2)CC1	-26.7
O=C(c1ccc(OC2CCN(CCc3ccccc3)CC2)cc1)N1CCCC(CO)C1 (stereo not drawn)	-12.4
CN(/N=C/c1c[nH]c2ccccc12)c1cnn(-c2ccc(F)c(Cl)c2)c(=O)c1Cl	-5.66
Cc1ccc(C)c(N2CCN(C(=O)c3ccc(N4CCOCC4)c([N+](=O)[O-])c3)CC2)c1	-21.2
CSc1ccc(/C=C(/NC(=O)c2ccc(C)cc2)C(=O)Nc2cccc(F)c2)cc1	6.66
CCN(C(=O)COc1ccc(C(=O)c2ccccc2)cc1)c1ccccc1	-18.9
O=C(COc1ccc(Cl)cc1)NC(=S)Nc1ccccc1N1CCOCC1	17.4
O=C(CSc1nc(=O)n2ccccc2n1)N1CCN(c2ccccc2)CC1	-27.7

Source: PMC4336329 (PLoS ONE, 2015)
